Assay results as given in PubChem BioAssay AID1159580 (chemical genetic matrix, 2015).
Hit rate of the full screen: of about 5,500 compounds, about 2,000 (36%) were called active. About 18% were inconclusive and are not listed. The list shows a part of the results. A number with no mark means an inactive call. Cut-off read from the data, not from the text of the source: active = normalized growth mostly below about 0.91 (no sharp cut-off); inconclusive = no clear call, values can overlap the other calls; inactive = mostly above about 0.92.

Assay: chemical genetic growth profiling, strain panel (AID 1159580);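 note: tested at 20 µM; growth read once vehicle control cultures reached saturation at 30 °C; 1 = growth at the plate median or of vehicle wells; lower values mean less growth of the strain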
Conditions: growth OD

CN1CCC[C@@H]1CCO[C@](C)(c1ccccc1)c1ccc(Cl)cc1
normalized growth (S. cerevisiae deletion strains, locus YJR075W, strain HOC1, active compounds read low): 0.92
normalized growth (S. cerevisiae deletion strains, locus YKL009W, strain mrt4, active compounds read low): 0.977
normalized growth (S. cerevisiae deletion strains, locus YKL068W, active compounds read low): 0.992
normalized growth (S. cerevisiae deletion strains, locus YKL085W, strain MDH1 (second series), active compounds read low): 0.995
normalized growth (S. cerevisiae deletion strains, locus YKL085W, strain MDH1, active compounds read low): 0.995
normalized growth (S. cerevisiae deletion strains, locus YKL160W, strain elf1, active compounds read low): 0.977
normalized growth (S. cerevisiae deletion strains, locus YKL190W, strain CNB1, active compounds read low): 0.977
normalized growth (S. cerevisiae deletion strains, locus YKR001C, strain vps1, active compounds read low): 1.02
normalized growth (S. cerevisiae deletion strains, locus YKR026C, strain gcn3, active compounds read low): 1.02
normalized growth (S. cerevisiae deletion strains, locus YKR091W, strain srl3, active compounds read low): 1
normalized growth (S. cerevisiae deletion strains, locus YLL001W, strain dnm1, active compounds read low): 0.946
normalized growth (S. cerevisiae deletion strains, locus YLL026W, active compounds read low): 0.988
normalized growth (S. cerevisiae deletion strains, locus YLL041C, strain sdh2, active compounds read low): 0.992
normalized growth (S. cerevisiae deletion strains, locus YLR027C, strain aat2, active compounds read low): 0.98
normalized growth (S. cerevisiae deletion strains, locus YLR039C, strain RIC1, active compounds read low): 1.41 [resistant] (active)
normalized growth (S. cerevisiae deletion strains, locus YLR058C, strain SHM2, active compounds read low): 0.994
normalized growth (S. cerevisiae deletion strains, locus YLR102C, strain apc9, active compounds read low): 0.997
normalized growth (S. cerevisiae deletion strains, locus YLR113W, strain HOG1, active compounds read low): 0.969
normalized growth (S. cerevisiae deletion strains, locus YLR221C, strain rsa3, active compounds read low): 0.932
normalized growth (S. cerevisiae deletion strains, locus YLR258W, strain gsy2, active compounds read low): 0.977
normalized growth (S. cerevisiae deletion strains, locus YLR262C, strain YPT6 (second series), active compounds read low): 1.07
normalized growth (S. cerevisiae deletion strains, locus YLR262C, strain YPT6, active compounds read low): 1.46 [resistant] (active)
normalized growth (S. cerevisiae deletion strains, locus YLR268W, strain sec22, active compounds read low): 0.929
normalized growth (S. cerevisiae deletion strains, locus YLR320W, strain mms22, active compounds read low): 0.878
normalized growth (S. cerevisiae deletion strains, locus YLR330W, strain CHS5, active compounds read low): 1.02
normalized growth (S. cerevisiae deletion strains, locus YLR342W, strain FKS1 (second series), active compounds read low): 0.834
normalized growth (S. cerevisiae deletion strains, locus YLR342W, strain FKS1, active compounds read low): 0.893 (active)
normalized growth (S. cerevisiae deletion strains, locus YLR357W, strain rsc2, active compounds read low): 1.01
normalized growth (S. cerevisiae deletion strains, locus YLR370C, strain arc18, active compounds read low): 0.966
normalized growth (S. cerevisiae deletion strains, locus YLR371W, strain rom2, active compounds read low): 0.994
normalized growth (S. cerevisiae deletion strains, locus YLR384C, strain iki3, active compounds read low): 1.01
normalized growth (S. cerevisiae deletion strains, locus YLR418C, strain cdc73, active compounds read low): 0.682 (active)
normalized growth (S. cerevisiae deletion strains, locus YML016C, strain PPZ1, active compounds read low): 1.02
normalized growth (S. cerevisiae deletion strains, locus YML032C, strain rad52, active compounds read low): 0.98
normalized growth (S. cerevisiae deletion strains, locus YML120C, strain ndi1, active compounds read low): 1
normalized growth (S. cerevisiae deletion strains, locus YML124C, strain tub3, active compounds read low): 0.994
normalized growth (S. cerevisiae deletion strains, locus YMR058W, strain fet3, active compounds read low): 0.953
normalized growth (S. cerevisiae deletion strains, locus YMR078C, strain ctf18, active compounds read low): 0.993
normalized growth (S. cerevisiae deletion strains, locus YMR125W, strain sto1, active compounds read low): 0.96
normalized growth (S. cerevisiae deletion strains, locus YMR129W, active compounds read low): 0.99
normalized growth (S. cerevisiae deletion strains, locus YMR205C, strain PFK2, active compounds read low): 0.955
normalized growth (S. cerevisiae deletion strains, locus YMR223W, strain ubp8, active compounds read low): 0.964
normalized growth (S. cerevisiae deletion strains, locus YMR231W, strain pep5, active compounds read low): 1.01
normalized growth (S. cerevisiae deletion strains, locus YMR263W, strain SAP30, active compounds read low): 0.976
normalized growth (S. cerevisiae deletion strains, locus YMR307W, strain GAS1, active compounds read low): 0.92
normalized growth (S. cerevisiae deletion strains, locus YNL067W, strain RPL9B, active compounds read low): 0.971
normalized growth (S. cerevisiae deletion strains, locus YNL071W, strain lat1, active compounds read low): 0.888 (active)
normalized growth (S. cerevisiae deletion strains, locus YNL128W, strain TEP1, active compounds read low): 0.898
normalized growth (S. cerevisiae deletion strains, locus YNL153C, strain GIM3, active compounds read low): 1
normalized growth (S. cerevisiae deletion strains, locus YNL183C, strain NPR1, active compounds read low): 0.918
normalized growth (S. cerevisiae deletion strains, locus YNL209W, strain ssb2, active compounds read low): 0.877 (active)
normalized growth (S. cerevisiae deletion strains, locus YNL233W, strain BNI4, active compounds read low): 0.978
normalized growth (S. cerevisiae deletion strains, locus YNL248C, strain rpa49, active compounds read low): 0.836 (active)
normalized growth (S. cerevisiae deletion strains, locus YNL250W, strain rad50, active compounds read low): 0.986
normalized growth (S. cerevisiae deletion strains, locus YNL271C, strain bni1, active compounds read low): 0.986
normalized growth (S. cerevisiae deletion strains, locus YNL298W, strain CLA4, active compounds read low): 0.988
normalized growth (S. cerevisiae deletion strains, locus YNL307C, strain MCK1, active compounds read low): 0.96
normalized growth (S. cerevisiae deletion strains, locus YNL322C, strain KRE1 (second series), active compounds read low): 1.02
normalized growth (S. cerevisiae deletion strains, locus YNL322C, strain KRE1, active compounds read low): 1.01
normalized growth (S. cerevisiae deletion strains, locus YNR049C, strain mso1, active compounds read low): 1.01
normalized growth (S. cerevisiae deletion strains, locus YNR052C, strain pop2, active compounds read low): 0.971
normalized growth (S. cerevisiae deletion strains, locus YOL006C, strain TOP1, active compounds read low): 0.417 (active)
normalized growth (S. cerevisiae deletion strains, locus YOL012C, strain htz1): 0.791
normalized growth (S. cerevisiae deletion strains, locus YOL147C, strain pex11, active compounds read low): 0.999
normalized growth (S. cerevisiae deletion strains, locus YOR001W, strain rrp6, active compounds read low): 0.951
normalized growth (S. cerevisiae deletion strains, locus YOR061W, strain CKA2, active compounds read low): 1.01
normalized growth (S. cerevisiae deletion strains, locus YOR069W, strain VPS5, active compounds read low): 1
normalized growth (S. cerevisiae deletion strains, locus YOR070C, strain gyp1, active compounds read low): 0.974
normalized growth (S. cerevisiae deletion strains, locus YOR080W, strain dia2, active compounds read low): 0.994
normalized growth (S. cerevisiae deletion strains, locus YOR083W, strain WHI5, active compounds read low): 0.93
normalized growth (S. cerevisiae deletion strains, locus YOR106W, strain vam3, active compounds read low): 0.914
normalized growth (S. cerevisiae deletion strains, locus YOR136W, strain idh2, active compounds read low): 0.991
normalized growth (S. cerevisiae deletion strains, locus YOR144C, strain elg1, active compounds read low): 1
normalized growth (S. cerevisiae deletion strains, locus YOR184W, strain ser1, active compounds read low): 0.999
normalized growth (S. cerevisiae deletion strains, locus YOR231W, strain MKK1, active compounds read low): 0.991
normalized growth (S. cerevisiae deletion strains, locus YOR265W, strain rbl2, active compounds read low): 0.998
normalized growth (S. cerevisiae deletion strains, locus YOR270C, strain vph1, active compounds read low): 0.616 (active)
normalized growth (S. cerevisiae deletion strains, locus YOR290C, strain snf2, active compounds read low): 0.957
normalized growth (S. cerevisiae deletion strains, locus YOR316C, strain cot1, active compounds read low): 0.993
normalized growth (S. cerevisiae deletion strains, locus YPL051W, strain arl3, active compounds read low): 0.94
normalized growth (S. cerevisiae deletion strains, locus YPL055C, strain LGE1, active compounds read low): 0.782
normalized growth (S. cerevisiae deletion strains, locus YPL078C, strain atp4, active compounds read low): 0.916
normalized growth (S. cerevisiae deletion strains, locus YPL106C, strain sse1, active compounds read low): 1.02
normalized growth (S. cerevisiae deletion strains, locus YPL240C, strain hsp82, active compounds read low): 0.992
normalized growth (S. cerevisiae deletion strains, locus YPL241C, strain CIN2, active compounds read low): 0.999
normalized growth (S. cerevisiae deletion strains, locus YPL256C, strain CLN2, active compounds read low): 0.979
normalized growth (S. cerevisiae deletion strains, locus YPR119W, strain clb2, active compounds read low): 0.998
normalized growth (S. cerevisiae deletion strains, locus YPR141C, strain kar3, active compounds read low): 0.997
normalized growth (S. cerevisiae deletion strains, locus YPR163C, strain tif3, active compounds read low): 0.975
normalized growth (S. cerevisiae deletion strains, locus YPR167C, strain met16, active compounds read low): 0.991
normalized growth (S. cerevisiae deletion strains, strain wtn01, active compounds read low): 0.959
normalized growth (S. cerevisiae strains, strain wild type, active compounds read low): 0.99
